The text below walks through data of PubChem BioAssay (Tox21).

Each structure is given as a SMILES string. Where “and” joins values, the source holds several entries; their conditions need not be identical. Equal entries are not always repeated. A number with no mark means an inactive call. Records with an inconclusive call do not appear. Calls of active or inactive are those of the source. Calls come from the whole dose curve; as a rule, active = well fitted curve in the direction sought with a large enough effect in the repeat runs; inconclusive = weak or mixed curves; inactive = no such curve, though single readings can be large; an effect the other way counts as inactive or inconclusive.

Experiment [1] can be described thus: qHTS RealTime-Glo MT Cell Viability Assay in HepG2 cells - 40 hour (AID 1224870). Note: nearly all actives have a fitted effect of over 50% in size. An outline of the steps:
(§1)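 Real-time viability: cells seeded at 600 per well together with NanoLuc and cell-permeant prosubstrate, compounds added after 5 h incubation. Luminescence tracked at 0, 8, 16, 24, 32 and 40 h of exposure.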
Background: In qHTS, concentration-response curves come from the screen itself.

Experiment [2] in a line: A CellTox Green Cytotoxicity Assay to monitor cytotoxicity in HEK293 cells - 40 hour (AID 1224871). Note: nearly all actives have a fitted effect of over 45% in size. An outline of the steps:
(§2)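 Dead-cell fluorescence measured kinetically: asymmetric cyanine dye, HEK293, 600 cells/well, 5 h settle, 23 nL cpd/DMSO, 37 C, reads 0–40 h every 8 h.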

Experiment [3] in a line: qHTS RealTime-Glo MT Cell Viability Assay in HEK293 cells - 16 hour (AID 1224872). Note: top concentration of the series differs between compounds; nearly all actives have a fitted effect of over 50% in size. An outline of the steps:
(§3)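 Cells + reagent dispensed (600 cells/well, HEK293) → 5 h at 37 C/5% CO2 → 23 nL compound in DMSO pinned → 40 h at 37 C → luminescence read at 0, 8, 16, 24, 32, 40 h.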

The nature of experiment [4]: qHTS RealTime-Glo MT Cell Viability Assay in HepG2 cells - 8 hour (AID 1224873). Note: nearly all actives have a fitted effect of over 55% in size. The procedure, abridged:
as §1

A short description of experiment [5]: qHTS RealTime-Glo MT Cell Viability Assay in HEK293 cells - 40 hour (AID 1224874). Note: nearly all actives have a fitted effect of over 50% in size. As to conditions: RealTime-Glo luminescence; max response: hits give low values. The procedure, abridged: (§4)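 600 HEK293 cells per well, dispensed already mixed with RealTime-Glo MT reagents. Compound dosing came 5 h later. The same wells were read for luminescence at 0, 8, 16, 24, 32 and 40 h of exposure at 37 C.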

A short description of experiment [6]: A CellTox Green Cytotoxicity Assay to monitor cytotoxicity in HEK293 cells - 24 hour (AID 1224875). Note: series mostly up to about 77 µM; nearly all actives have a fitted effect of over 45% in size. An outline of the steps: as §2
Experiment [7] in a line: A CellTox Green Cytotoxicity Assay to monitor cytotoxicity in HepG2 cells - 16 hour (AID 1224876). Note: nearly all actives have a fitted effect of over 45% in size. The procedure, abridged: (§5)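 First, HepG2 cells (600/well) mixed with reagent were plated; second, after 5 h at 37 C they received compounds via pintool; third, fluorescence was measured at 0 h through 40 h at 8 h intervals.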
The nature of experiment [8]: qHTS RealTime-Glo MT Cell Viability Assay in HepG2 cells - 32 hour (AID 1224877). Note: nearly all actives have a fitted effect of over 55% in size. The procedure, abridged:
(§6)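 Real-time, nonlytic viability: 600 HepG2 cells/well mixed with NanoLuc enzyme plus prosubstrate; 5 h settle, compound (DMSO) added by pintool; luminescence monitored over 40 h at 37 C.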

A short description of experiment [9]: A CellTox Green Cytotoxicity Assay to monitor cytotoxicity in HepG2 cells - 24 hour (AID 1224878). Note: nearly all actives have a fitted effect of over 45% in size. The procedure, abridged:
as §5

The nature of experiment [10]: A CellTox Green Cytotoxicity Assay to monitor cytotoxicity in HepG2 cells - 40 hour (AID 1224879). Note: nearly all actives have a fitted effect of over 40% in size. An outline of the steps: as §5
A short description of experiment [11]: qHTS RealTime-Glo MT Cell Viability Assay in HEK293 cells - 0 hour (AID 1224880). For activity change, negative = cytotoxicity: top concentration of the series differs between compounds. Note: nearly all actives have a fitted effect of over 45% in size. Note: potency is the fitted concentration of half-maximal effect. An outline of the steps: as §4
Experiment [12] can be described thus: A CellTox Green Cytotoxicity Assay to monitor cytotoxicity in HEK293 cells - 32 hour (AID 1224881). Note: nearly all actives have a fitted effect of over 40% in size. The procedure, abridged: as §2
The nature of experiment [13]: A CellTox Green Cytotoxicity Assay to monitor cytotoxicity in HepG2 cells - 0 hour (AID 1224882). Note: nearly all actives have a fitted effect of over 35% in size. The procedure, abridged:
as §5

Experiment [14] is described as follows: A CellTox Green Cytotoxicity Assay to monitor cytotoxicity in HepG2 cells - 32 hour (AID 1224883). Note: nearly all actives have a fitted effect of over 50% in size. The procedure, abridged:
as §5

The nature of experiment [15]: A CellTox Green Cytotoxicity Assay to monitor cytotoxicity in HEK293 cells - 8 hour (AID 1224884). Note: nearly all actives have a fitted effect of over 35% in size. An outline of the steps: as §2
Experiment [16] in a line: qHTS RealTime-Glo MT Cell Viability Assay in HepG2 cells - 16 hour (AID 1224885). Note: nearly all actives have a fitted effect of over 50% in size. The procedure, abridged:
as §6

Experiment [17] is described as follows: qHTS RealTime-Glo MT Cell Viability Assay in HEK293 cells - 8 hour (AID 1224887). An outline of the steps:
as §4

Experiment [18] in a line: A CellTox Green Cytotoxicity Assay to monitor cytotoxicity in HEK293 cells - 16 hour (AID 1224888). Note: nearly all actives have a fitted effect of over 35% in size. The procedure, abridged: as §2
Experiment [19] is described as follows: qHTS RealTime-Glo MT Cell Viability Assay in HepG2 cells - 0 hour (AID 1224889). Note: nearly all actives have a fitted effect of over 50% in size. Note: potency is the fitted concentration of half-maximal effect. An outline of the steps:
as §6

A short description of experiment [20]: qHTS RealTime-Glo MT Cell Viability Assay in HEK293 cells - 24 hour (AID 1224886). The procedure, abridged: as §3
% is set by controls: 0 for no effect and ±100 for the full control effect.

`CN(C)CCCNCCCN(C)C`: the Potency result in experiment [1], in [2], in [3], in [4], in experiment [6] and in experiment [7] was “inactive” each time. Besides, the Potency entry in [8], in experiment [9], in [10], in [11], in [12] and in experiment [13] was “inactive” in each case. Also, the Potency result in [14], in experiment [15], in experiment [16], in experiment [17], in experiment [18] and in experiment [19] was “inactive” throughout. The max response in [5] is 5.75%.
With `N=C(N)c1ccccc1`, the Potency entry in [1], in experiment [2], in [3], in experiment [4], in experiment [6] and in [7] was “inactive” each time. Also, the Potency result in [8], in experiment [9], in experiment [10], in [11], in [12] and in [13] was “inactive” in each case. The Potency entry in experiment [14], in experiment [15], in experiment [16], in experiment [20], in experiment [17] and in experiment [18] was “inactive” each time. In addition, the Potency result in experiment [19] was “inactive”. Also, the max response in experiment [5] was -0.53%.
Turning to `CC(=O)OCC(=O)[C@@]1(O)CCC2C3CCC4=CC(=O)CC[C@]4(C)C3[C@@H](O)C[C@@]21C` (some centres not stated), the Potency result in experiment [1], in experiment [2], in [3], in experiment [4], in [6] and in [7] was “inactive” throughout. Besides, the Potency result in [8], in [9], in [10], in [12], in experiment [13] and in [14] was “inactive” each time. The Potency result in [15], in experiment [16], in experiment [20], in experiment [17] and in [18] was “inactive” each time. Further, the max response in experiment [5] is -13.4%. The Potency in [11] was 8.49 µM (active); in experiment [19] it was 2.39 µM (active).
For the molecule `CCCCCCOC(=O)CCCCC(=O)OCCCCCC`, the Potency result in experiment [1], in experiment [2], in [3], in experiment [4], in experiment [6] and in experiment [7] was “inactive” throughout. Further, the Potency result in experiment [8], in experiment [9], in [10], in [11], in experiment [12] and in experiment [13] was “inactive” in each case. Further, the Potency entry in experiment [14], in experiment [15], in [16], in experiment [20], in [17] and in experiment [18] was “inactive” in each case. Also, in [19], the Potency entry was “inactive”. Besides, the max response in [5] is 7.23%.
Take `CO[Si](CCCOCC1CO1)(OC)OC` (configuration not stated): the Potency result in [1], in [2], in [3], in experiment [4], in experiment [6] and in [7] was “inactive” throughout. Further, the Potency result in experiment [8], in experiment [9], in experiment [10], in experiment [11], in [12] and in experiment [13] was “inactive” in each case. Moreover, the Potency entry in [14], in [15], in experiment [16], in experiment [20], in experiment [17] and in experiment [18] was “inactive” each time. In addition, the Potency entry in experiment [19] is “inactive”. In addition, in experiment [5], the max response was 0.892% and 6.22%.
Take `C[N+](C)(C)CCCCCC[N+](C)(C)C`: the Potency result in experiment [1], in experiment [2], in experiment [3], in experiment [4], in experiment [6] and in experiment [7] was “inactive” each time. The Potency entry in experiment [8], in experiment [9], in [10], in experiment [11], in [12] and in experiment [13] was “inactive” throughout. Also, the Potency entry in [14], in experiment [15], in [16], in experiment [17], in experiment [18] and in experiment [19] was “inactive” each time. Further, the max response in [5] was 3.71% and 1.42%.
On to `Nc1ccc(S(=O)(=O)Nc2ccnn2-c2ccccc2)cc1`, for which the activity change, negative = cytotoxic in experiment [1] is 0.768% [at 15.8 µM]; in [8], 1.3% [at 15.8 µM]; in experiment [16], -1.35% [at 15.8 µM]. Besides, the Potency result in [2] and in experiment [12] was “inactive” throughout. The activity change, negative = cytotoxicity is 9.13% [at 15.8 µM] in experiment [3]; 3.82% [at 15.8 µM] in [11]; 7.4% [at 15.8 µM] in [20]; 7.76% [at 15.8 µM] in [17]; -1.91% [at 15.8 µM] in experiment [19]. The viability change, negative = cytotoxic in experiment [4] is -7.88% [at 15.8 µM]. For the same molecule, the max response in [5] is 3.19%. Besides, the activity change in experiment [6] is 1.21% [at 15.8 µM, hits give high values]; in experiment [18], 2.29% [at 15.8 µM, hits give high values]. The cytotoxicity increase in [7] is 2.84% [at 15.8 µM]; in [10] it was 1.49% [at 15.8 µM]; in experiment [14] it was 3.28% [at 15.8 µM]; in [15] it was 1.9% [at 15.8 µM]. The cytotoxicity in experiment [9] is -1.77% [at 15.8 µM]; in experiment [13], 3.97% [at 15.8 µM].
Turning to `CCOC(=O)c1ccc(C)cc1`, the Potency entry in experiment [1], in experiment [2], in [3], in experiment [4], in [6] and in experiment [7] was “inactive” each time. Besides, the Potency entry in experiment [8], in experiment [9], in experiment [10], in experiment [11], in experiment [12] and in [13] was “inactive” throughout. Also, the Potency entry in experiment [14], in [15], in [16], in [20], in experiment [17] and in experiment [18] was “inactive” each time. Also, in experiment [19], the Potency result is “inactive”. Also, the max response in [5] was 8.25%.
Take `CN1N=C(C(N)=O)CCC1=O`: the Potency entry in experiment [1], in experiment [2], in experiment [3], in experiment [4], in experiment [6] and in experiment [7] was “inactive” throughout. In addition, the Potency result in [8], in [9], in [10], in [11], in experiment [12] and in experiment [13] was “inactive” each time. The Potency entry in [14], in experiment [15], in experiment [16], in [17], in experiment [18] and in experiment [19] was “inactive” in each case. For the same molecule, in experiment [5], the max response was 0.803%.
For `O=Cc1cccc([N+](=O)[O-])c1`, the Potency result in [1], in experiment [2], in experiment [3], in experiment [4], in [6] and in experiment [7] was “inactive” each time. The Potency result in experiment [8], in experiment [9], in experiment [10], in experiment [11], in [12] and in [13] was “inactive” throughout. The Potency result in experiment [14], in [15], in experiment [16], in experiment [20], in experiment [17] and in [18] was “inactive” each time. Besides, the Potency result in [19] is “inactive”. The max response in experiment [5] was 5.4%.
In the case of `CCCCC/C=C\CCC=O`, the Potency entry in [1], in experiment [2], in experiment [3], in [4], in experiment [6] and in experiment [7] was “inactive” throughout. In addition, the Potency entry in [8], in experiment [9], in experiment [10], in [11], in experiment [12] and in experiment [13] was “inactive” in each case. For the same molecule, the Potency result in experiment [14], in experiment [15], in [16], in [20], in [17] and in [18] was “inactive” each time. Moreover, the Potency entry in [19] was “inactive”. Also, the max response in experiment [5] was 1.73%.
Regarding `Brc1c(NC2=NCCN2)ccc2nccnc12`, the Potency entry in [1], in [2], in [3], in [4], in experiment [6] and in experiment [7] was “inactive” throughout. Moreover, the Potency entry in [8], in experiment [9], in experiment [10], in experiment [11], in experiment [12] and in experiment [13] was “inactive” throughout. The Potency entry in experiment [14], in experiment [15], in experiment [16], in [20], in experiment [17] and in [18] was “inactive” each time. Further, the Potency result in [19] is “inactive”. The max response in [5] is -1.41%.
